Holding throughout (test): modulators of BK channel variants, profiling panel, selectivity assay, cell-based, U2OS BacMam, thallium flux, beta subunits (AID 1259406);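 also: initial slope of Thallos dye fluorescence rise after thallium is added; log ratio against the mean of 0.3% DMSO vehicle wells on the same plate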
One assay relates to F380Y/beta2Delta. The settings on record: at 30 µM.
The next assay relates to F380Y/beta4. The settings on record: at 30 µM.
The target in assay [1] is Calcium-activated potassium channel subunit alpha-1 (Homo sapiens) + Leucine-rich repeat-containing protein 26 (Homo sapiens) (UniProt Q12791+Q2I0M4). The settings on record: F380Y/Slo1WT/gamma1, at 30 µM.
Chain of Calcium-activated potassium channel subunit alpha-1 (Homo sapiens) + Leucine-rich repeat-containing protein 26 (Homo sapiens) (Q2I0M4 whole entry, looked up, one chain of several): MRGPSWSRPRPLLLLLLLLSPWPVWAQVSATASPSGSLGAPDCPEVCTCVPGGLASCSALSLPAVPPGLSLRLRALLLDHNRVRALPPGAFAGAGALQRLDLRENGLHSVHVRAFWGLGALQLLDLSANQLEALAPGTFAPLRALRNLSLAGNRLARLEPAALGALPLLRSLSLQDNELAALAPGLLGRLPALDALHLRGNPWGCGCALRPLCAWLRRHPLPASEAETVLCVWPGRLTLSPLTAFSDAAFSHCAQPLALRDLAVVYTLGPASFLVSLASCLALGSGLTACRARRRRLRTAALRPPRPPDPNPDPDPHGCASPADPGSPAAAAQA
A further assay relates to R275C. The settings on record: at 30 µM.
Another assay relates to R275C/beta1. The note with it: at 30 µM.
Another assay relates to R275C/beta2Delta. The settings on record: at 30 µM.
A further assay concerns R275C/beta4. The note with it: at 30 µM.
The next assay concerns R275C/Slo1WT/beta2. The settings on record: at 30 µM.

Our source for the log fold change Tl+ flux values is PubChem BioAssay.

A number with no mark means an inactive call. Active and inactive are the calls of the source.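 The calls were made as follows: active = thallium flux through the channel raised or lowered by more than 3 SD from vehicle-only wells, actives on both sides; inactive = the rest.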

As to `CN(C)CC[C@@H](c1ccc(Br)cc1)c1ccccn1`, the log fold change Tl+ flux is -0.012 in the assay on F380Y/beta2Delta; 0.0692 in the assay with F380Y/beta4; 0.0361 in assay [1]; -0.0783 with R275C; 0.0411 in the assay on R275C/beta1; 0.0403 in the assay on R275C/beta2Delta. For the same compound, the log fold change Tl+ flux was 0.00601 in the assay with R275C/beta4 and 0.00129 with R275C/Slo1WT/beta2.
Take `CCN(CC)CCNC(=O)c1cc(Cl)c(N)cc1OC`: the log fold change Tl+ flux is -0.0588 in the assay on F380Y/beta2Delta; -0.0267 in the assay on F380Y/beta4; 0.0156 in assay [1]; 0.0337 in the assay on R275C; -0.0145 with R275C/beta1; -0.0122 in the assay on R275C/beta2Delta. In addition, the log fold change Tl+ flux in the assay on R275C/beta4 is -0.0991; in the assay with R275C/Slo1WT/beta2, -0.0439.
For the compound `CCc1oc2ccccc2c1C(=O)c1cc(Br)c(O)c(Br)c1`, the log fold change Tl+ flux was 0.479 (active) with F380Y/beta2Delta; 0.628 (active) with F380Y/beta4; 0.428 (active) in assay [1]; 0.0187 with R275C; 0.704 (active) with R275C/beta1; 0.431 (active) with R275C/beta2Delta. For the same compound, the results for the log fold change Tl+ flux in the assay with R275C/beta4 and with R275C/Slo1WT/beta2 were 0.722 (active) and 0.347 (active), respectively.
`CCc1nn(CCCN2CCN(c3cccc(Cl)c3)CC2)c(=O)n1CCOc1ccccc1`: the log fold change Tl+ flux is -0.507 (active) with F380Y/beta2Delta; -0.446 (active) with F380Y/beta4; 0.00963 in assay [1]; -0.055 with R275C; 0.378 (active) in the assay on R275C/beta1; 0.156 (active) with R275C/beta2Delta. Moreover, the log fold change Tl+ flux in the assay with R275C/beta4 is 0.207 (active); in the assay with R275C/Slo1WT/beta2, -0.00757.
`NCC1CCC(C(=O)Oc2ccc(CCC(=O)O)cc2)CC1` (stereo not given): the log fold change Tl+ flux is -0.0278 with F380Y/beta2Delta; -0.00261 in the assay with F380Y/beta4; 0.0182 in assay [1]; -0.0458 with R275C; 0.036 in the assay with R275C/beta1; 0.00228 with R275C/beta2Delta. Besides, the log fold change Tl+ flux is -0.0367 in the assay on R275C/beta4 and -0.00395 in the assay with R275C/Slo1WT/beta2.
With `CC(N)C12CC3CC(CC(C3)C1)C2` (stereo not given), the log fold change Tl+ flux in the assay with F380Y/beta2Delta is 0.0577; in the assay with F380Y/beta4, 0.0485; in assay [1], 0.0164; in the assay with R275C, 0.0361; in the assay on R275C/beta1, -0.0211; in the assay on R275C/beta2Delta, 0.0568. In addition, the log fold change Tl+ flux in the assay on R275C/beta4 is 0.04; with R275C/Slo1WT/beta2, 0.0291.
In the case of `O=C1CC2(CCCC2)CC(=O)N1CCCCN1CCN(c2ncccn2)CC1`, the log fold change Tl+ flux in the assay on F380Y/beta2Delta was 0.0619; in the assay on F380Y/beta4, 0.0587; in assay [1], 0.00932; with R275C, 0.00417; in the assay on R275C/beta1 it was 0.0329; in the assay on R275C/beta2Delta it was -0.0367. Also, the log fold change Tl+ flux with R275C/beta4 is 0.0017; in the assay on R275C/Slo1WT/beta2, -0.02.
With `CC(C)NCC(O)COc1ccc(COCCOC(C)C)cc1` (stereo not given), the log fold change Tl+ flux in the assay on F380Y/beta2Delta was 0.00366; with F380Y/beta4, 0.0255; in assay [1], 0.0397; in the assay on R275C, -0.0696; in the assay with R275C/beta1, -0.003; in the assay with R275C/beta2Delta, -0.0507. The log fold change Tl+ flux with R275C/beta4 is 0.0137; with R275C/Slo1WT/beta2, 0.0109.
As for `COc1cc(C(=O)NC2CCCNC2)cc(OC)c1OC` (stereo not given), the log fold change Tl+ flux is -0.0479 with F380Y/beta2Delta; -0.0783 in the assay on F380Y/beta4; 0.00703 in assay [1]; -0.0701 in the assay on R275C; -0.0128 with R275C/beta1; 0.000824 in the assay on R275C/beta2Delta. For the same compound, the values for the log fold change Tl+ flux in the assay with R275C/beta4 and with R275C/Slo1WT/beta2 were 0.00216 and -0.0186, respectively.
For `Cc1[nH]cnc1CN1CCc2c(c3ccccc3n2C)C1=O`, the log fold change Tl+ flux in the assay with F380Y/beta2Delta was -0.0209; in the assay with F380Y/beta4, -0.0392; in assay [1] it was 0.00572; in the assay on R275C, -0.066; in the assay on R275C/beta1, 0.0308; in the assay with R275C/beta2Delta, -0.0141. Also, the log fold change Tl+ flux is 0.0279 in the assay on R275C/beta4 and 0.0535 in the assay on R275C/Slo1WT/beta2.
Turning to `OCCOCCN1CCN(C2=Nc3ccccc3Sc3ccccc32)CC1`, the log fold change Tl+ flux is 0.0505 with F380Y/beta2Delta; 0.186 (active) in the assay on F380Y/beta4; 0.0336 in assay [1]; -0.011 in the assay with R275C; 0.15 (active) in the assay on R275C/beta1; 0.106 (active) in the assay with R275C/beta2Delta. Further, the log fold change Tl+ flux in the assay on R275C/beta4 was 0.142 (active); in the assay on R275C/Slo1WT/beta2, -0.027.
For the compound `CC(C)c1ccc2oc3nc(N)c(C(=O)O)cc3c(=O)c2c1`, the log fold change Tl+ flux is 0.00122 with F380Y/beta2Delta; 0.0364 in the assay with F380Y/beta4; 0.0473 in assay [1]; -0.0223 with R275C; -0.0119 in the assay with R275C/beta1; 0.0807 in the assay on R275C/beta2Delta. For the same compound, the log fold change Tl+ flux in the assay with R275C/beta4 is -0.00203; in the assay on R275C/Slo1WT/beta2, 0.0208.
As for `Brc1c(NC2=NCCN2)ccc2nccnc12`, the log fold change Tl+ flux in the assay with F380Y/beta2Delta was -0.06; in the assay on F380Y/beta4, -0.0578; in assay [1], -0.0163; in the assay with R275C, -0.0123; in the assay with R275C/beta1, 0.0524; with R275C/beta2Delta it was -0.0061. Further, the log fold change Tl+ flux in the assay on R275C/beta4 was 0.0292; in the assay on R275C/Slo1WT/beta2, 0.0556.
Take `COc1cc2nc(N3CCN(C(=O)C4CCCO4)CC3)nc(N)c2cc1OC` (stereo not given): the log fold change Tl+ flux was -0.00319 with F380Y/beta2Delta; 0.00186 in the assay on F380Y/beta4; -0.0172 in assay [1]; 0.0113 with R275C; -0.0224 in the assay with R275C/beta1; -0.0771 in the assay on R275C/beta2Delta. The results for the log fold change Tl+ flux in the assay with R275C/beta4 and in the assay with R275C/Slo1WT/beta2 were -0.0968 and -0.0619, respectively.
Regarding `Cc1nc2ccc(CN(C)c3ccc(C(=O)N[C@@H](CCC(=O)O)C(=O)O)s3)cc2c(=O)[nH]1`, the log fold change Tl+ flux with F380Y/beta2Delta is -0.00369; in the assay with F380Y/beta4, 0.0379; in assay [1], -0.00311; in the assay with R275C, -0.0146; in the assay with R275C/beta1, 0.00396; in the assay with R275C/beta2Delta, -0.00877. Further, the values for the log fold change Tl+ flux with R275C/beta4 and in the assay on R275C/Slo1WT/beta2 were -0.00369 and -0.0401, respectively.
